# Values without a mark were called inactive. Records with an inconclusive call do not appear. Where a call stands in place of a potency, no number is given. Calls of active or inactive are those of the source. Unless noted, calls come from the whole dose curve; as a rule, active = well fitted curve in the direction sought with a large enough effect in the repeat runs; inconclusive = weak or mixed curves; inactive = no such curve, though single readings can be large; an effect the other way counts as inactive or inconclusive.
# Key:
# [1] = qHTS assay to identify small molecule agonists of the progesterone receptor (PR) signaling pathway - cell viability counter screen (AID 1346799; calls by dose curve; note: nearly all actives have a fitted effect of over 45% in size; note: potency is the fitted concentration of half-maximal effect)
# In short: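 Viability was scored by ATP luminescence (CellTiter-Glo, 30 min, room temperature) in the same wells used for the reporter readout, after 16 hr compound exposure of PR-UAS-bla HEK293T cells.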
# [2] = qHTS assay to identify small molecule antagonists of the TGF-beta/Smad signaling pathway - cell viability counter screen (AID 1346824); note: nearly all actives have a fitted effect of over 50% in size
# In short: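 Cytotoxicity counter-screen run in the same wells as the beta-lactamase Smad reporter read: CellTiter-Glo luminescence after 30 min at room temperature. HEK 293T SBE-bla cells had 5 hr compound exposure at 37 C with TGF-beta1 (0.25 ng/mL stock).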
# [3] = qHTS assay to identify small molecule agonists of the TGF-beta/Smad signaling pathway - cell viability counter screen (AID 1346829); note: top concentration of the series differs between compounds; nearly all actives have a fitted effect of over 45% in size
# In short: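 After overnight seating at 37 C and 5% CO2, reporter cells got compounds for 5 hr and FRET substrate for 2 hr; cell viability then came from CellTiter-Glo luminescence.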
# [4] = qHTS assay to identify small molecule agonists of the TGF-beta/Smad signaling pathway (AID 1346859; active = well fitted activation curve with a large enough effect in the signal ratio in the repeat runs, not every such curve was filed as active; the % refers to the signal ratio; note: series mostly up to about 77 µM)
# In short: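 Dual-wavelength fluorescence (460/530 nm emission) quantified beta-lactamase expression under the Smad binding element in HEK 293T cells following 5 hr compound treatment at 37 C.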
# [5] = target: Thyrotropin-releasing hormone receptor (Homo sapiens) (UniProt P34981); test: qHTS assay to identify small molecule antagonists of the thyrotropin-releasing hormone receptor (TRHR) signaling pathway (AID 1346877; active = well fitted inhibition curve with a large enough effect in the repeat runs, not every such curve was filed as active; note: series mostly up to about 51 µM)
# Thyrotropin-releasing hormone receptor (Homo sapiens), sequence (P34981 whole entry, looked up): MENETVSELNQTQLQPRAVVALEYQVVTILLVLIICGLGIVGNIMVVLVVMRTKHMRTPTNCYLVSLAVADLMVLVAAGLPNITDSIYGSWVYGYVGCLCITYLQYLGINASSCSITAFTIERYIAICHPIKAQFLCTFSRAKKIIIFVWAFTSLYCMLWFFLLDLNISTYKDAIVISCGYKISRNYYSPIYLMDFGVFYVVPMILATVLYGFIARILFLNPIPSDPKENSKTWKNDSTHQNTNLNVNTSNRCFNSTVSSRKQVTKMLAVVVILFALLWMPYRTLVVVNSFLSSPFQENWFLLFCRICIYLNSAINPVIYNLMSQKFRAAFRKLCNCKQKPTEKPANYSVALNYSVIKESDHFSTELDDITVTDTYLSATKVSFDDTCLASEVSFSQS
# In short: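 TRHR-expressing HEK293 cells were seeded, cultured 18 h at 37 °C, then loaded with calcium dye for 2 h. Compounds were pre-incubated 5 min at room temperature before 1 nM TRH (final) was added, and kinetic fluorescence was recorded for 3 min.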
# [6] = target: Thyrotropin-releasing hormone receptor (Homo sapiens) (UniProt P34981); test: qHTS assay to identify small molecule agonists of the thyrotropin-releasing hormone receptor (TRHR) signaling pathway (AID 1346891; calls by dose curve; note: series mostly up to about 58 µM)
# In short: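 Kinetic fluorescence (3 min, 1 s intervals) reported intracellular calcium after compound transfer onto TRHR-Hek293 cells pre-loaded with dye for 2 h at 37 °C.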
# [7] = Caspase-3/7 induction in HepG2 cells by small molecules, qHTS assay (AID 1346978); note: nearly all actives have a fitted effect of over 15% in size; note: potency is the fitted concentration of half-maximal effect
# In short: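 Caspase-3/7 induction was measured by Caspase-Glo 3/7 luminescence (30 min, room temperature) after a 17 hr compound exposure of wild-type HepG2 cells seeded at 2,000 per well and pre-incubated 5 hr.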
# [8] = Caspase-3/7 induction in CHO-K1 cells by small molecules, qHTS cell viability counter screen (AID 1346979); note: nearly all actives have a fitted effect of over 35% in size; note: potency is the fitted concentration of half-maximal effect
# In short: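 Seeding: 1,500 CHO-K1 cells/well. Rest: 5hr, 37C. Treatment: compounds in DMSO, 16hr. Read: CellTiter-Fluor, 1hr, fluorescence.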
# [9] = Caspase-3/7 induction in CHO-K1 cells by small molecules, qHTS assay (AID 1346980); note: nearly all actives have a fitted effect of over 15% in size; note: potency is the fitted concentration of half-maximal effect
# In short: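 Luminescent Caspase-Glo 3/7 read (30min, room temperature) quantified apoptosis induction. Cells were wild-type CHO-K1, treated with compound for 17hr at 37 C and 5% CO2.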
# [10] = target: Nuclear receptor subfamily 1 group I member 2 (Homo sapiens) (UniProt O75469); test: Human pregnane X receptor (PXR) small molecule agonists, qHTS assay (AID 1346982); note: nearly all actives have a fitted effect of over 35% in size; note: potency is the fitted concentration of half-maximal effect
# Nuclear receptor subfamily 1 group I member 2 (Homo sapiens), sequence (O75469 whole entry, looked up): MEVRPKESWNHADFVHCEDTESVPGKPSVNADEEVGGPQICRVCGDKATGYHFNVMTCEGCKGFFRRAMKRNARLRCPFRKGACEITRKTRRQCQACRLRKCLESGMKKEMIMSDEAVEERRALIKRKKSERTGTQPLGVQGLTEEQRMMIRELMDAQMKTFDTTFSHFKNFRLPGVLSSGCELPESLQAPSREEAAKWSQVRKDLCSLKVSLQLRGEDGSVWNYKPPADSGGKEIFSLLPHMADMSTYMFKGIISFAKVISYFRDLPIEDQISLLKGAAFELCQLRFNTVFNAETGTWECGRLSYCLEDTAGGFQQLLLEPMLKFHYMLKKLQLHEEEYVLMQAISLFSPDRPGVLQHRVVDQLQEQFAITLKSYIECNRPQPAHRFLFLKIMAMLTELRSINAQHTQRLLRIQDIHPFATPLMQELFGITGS
# In short: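 PXR-Luc HepG2 cells (CYP3A4 promoter-driven luciferase) were seeded in medium with 5% charcoal-stripped FBS, left 5 hr at 37 C, then exposed to compounds in DMSO for 24 hr. Luminescence was read after ONE-Glo addition.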
# [11] = target: Cytochrome P450 2D6 (Homo sapiens) (UniProt P10635); test: Cytochrome P450 Family 2 Subfamily D Member 6 (CYP2D6) small molecule antagonists: luciferase reporter qHTS assay (AID 1671196); note: nearly all actives have a fitted effect of over 50% in size; note: potency is the fitted concentration of half-maximal effect
# Cytochrome P450 2D6 (Homo sapiens), sequence (P10635 whole entry, looked up): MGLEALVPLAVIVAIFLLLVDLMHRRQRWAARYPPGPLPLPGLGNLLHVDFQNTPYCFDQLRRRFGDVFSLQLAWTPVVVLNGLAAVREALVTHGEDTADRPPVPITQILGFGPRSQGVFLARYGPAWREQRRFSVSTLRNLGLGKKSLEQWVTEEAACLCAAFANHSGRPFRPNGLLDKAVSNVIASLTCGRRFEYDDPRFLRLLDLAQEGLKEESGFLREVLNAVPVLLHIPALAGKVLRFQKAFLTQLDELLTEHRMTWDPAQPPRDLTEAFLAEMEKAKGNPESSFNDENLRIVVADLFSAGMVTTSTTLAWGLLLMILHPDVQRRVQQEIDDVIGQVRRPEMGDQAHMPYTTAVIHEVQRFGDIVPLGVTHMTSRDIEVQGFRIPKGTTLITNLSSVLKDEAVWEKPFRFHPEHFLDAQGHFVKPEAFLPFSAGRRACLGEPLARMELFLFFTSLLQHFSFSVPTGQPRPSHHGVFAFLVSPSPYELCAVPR
# In short: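 CYP2D6 enzyme–substrate mix was held with compound for 10 min at room temperature, then NADPH regeneration solution was added and the reaction ran 1 h at room temperature. Luciferin product was detected by luminescence after 20 min with detection reagent.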
# [12] = target: Cytochrome P450 2C9 (Homo sapiens) (UniProt P11712); test: Cytochrome P450 Family 2 Subfamily C Member 9 (CYP2C9) small molecule antagonists: luciferase reporter qHTS assay (AID 1671198); note: nearly all actives have a fitted effect of over 50% in size; note: potency is the fitted concentration of half-maximal effect
# Cytochrome P450 2C9 (Homo sapiens), sequence (P11712 whole entry, looked up): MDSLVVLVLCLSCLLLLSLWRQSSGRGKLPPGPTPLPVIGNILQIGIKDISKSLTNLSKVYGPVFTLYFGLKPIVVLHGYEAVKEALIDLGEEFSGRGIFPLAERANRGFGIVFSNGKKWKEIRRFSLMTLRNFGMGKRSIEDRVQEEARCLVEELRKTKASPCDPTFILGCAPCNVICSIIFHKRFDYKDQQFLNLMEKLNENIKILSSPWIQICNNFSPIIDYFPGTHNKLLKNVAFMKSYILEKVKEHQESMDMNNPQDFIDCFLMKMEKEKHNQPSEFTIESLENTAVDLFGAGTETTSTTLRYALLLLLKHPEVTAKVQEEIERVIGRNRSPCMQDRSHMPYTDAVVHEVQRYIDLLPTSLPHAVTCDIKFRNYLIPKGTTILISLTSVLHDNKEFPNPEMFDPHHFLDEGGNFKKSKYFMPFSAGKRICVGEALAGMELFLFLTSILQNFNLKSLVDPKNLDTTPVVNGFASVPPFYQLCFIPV
# In short: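 Enzyme-substrate mix preincubated with compound 10 min at room temperature; reaction started with NADPH regeneration solution, 1 h 37C. Luminescent luciferin product read after 20 min detection reagent.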
# [13] = target: Cytochrome P450 1A2 (Homo sapiens) (UniProt P05177); test: Cytochrome P450 Family 1 Subfamily A Member 2 (CYP1A2) small molecule antagonists: luciferase reporter qHTS assay (AID 1671199); note: nearly all actives have a fitted effect of over 50% in size; note: potency is the fitted concentration of half-maximal effect
# Cytochrome P450 1A2 (Homo sapiens), sequence (P05177 whole entry, looked up): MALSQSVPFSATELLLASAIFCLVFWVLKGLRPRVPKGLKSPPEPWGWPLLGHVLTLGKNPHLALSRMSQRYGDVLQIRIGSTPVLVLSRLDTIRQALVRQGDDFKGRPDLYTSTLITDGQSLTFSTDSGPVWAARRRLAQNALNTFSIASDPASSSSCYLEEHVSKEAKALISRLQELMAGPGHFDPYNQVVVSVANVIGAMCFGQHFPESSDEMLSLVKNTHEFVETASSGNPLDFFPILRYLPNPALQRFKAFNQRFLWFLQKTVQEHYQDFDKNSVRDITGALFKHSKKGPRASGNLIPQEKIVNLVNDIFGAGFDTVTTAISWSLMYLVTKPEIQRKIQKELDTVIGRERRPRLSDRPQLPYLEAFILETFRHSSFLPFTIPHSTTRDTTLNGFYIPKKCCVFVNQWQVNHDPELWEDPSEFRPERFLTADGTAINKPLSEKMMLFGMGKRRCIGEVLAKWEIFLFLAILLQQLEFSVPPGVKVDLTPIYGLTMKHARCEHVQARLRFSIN
# In short: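 Human CYP1A2 activity measured with a P450-Glo proluciferin substrate; compounds in DMSO preincubated 10 min at room temperature with enzyme-substrate mix, then NADPH regeneration system added for 1 h. Luciferin detection reagent, 20 min, luminescence read.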
# [14] = target: Voltage-gated inwardly rectifying potassium channel KCNH2 (Homo sapiens) (UniProt Q12809); test: Human Ether-a-go-go-Related Gene (hERG) channel small molecule antagonists: fluorescence cell-based qHTS assay (AID 1671200); note: nearly all actives have a fitted effect of over 50% in size; note: potency is the fitted concentration of half-maximal effect
# Voltage-gated inwardly rectifying potassium channel KCNH2 (Homo sapiens), sequence (Q12809 whole entry, looked up): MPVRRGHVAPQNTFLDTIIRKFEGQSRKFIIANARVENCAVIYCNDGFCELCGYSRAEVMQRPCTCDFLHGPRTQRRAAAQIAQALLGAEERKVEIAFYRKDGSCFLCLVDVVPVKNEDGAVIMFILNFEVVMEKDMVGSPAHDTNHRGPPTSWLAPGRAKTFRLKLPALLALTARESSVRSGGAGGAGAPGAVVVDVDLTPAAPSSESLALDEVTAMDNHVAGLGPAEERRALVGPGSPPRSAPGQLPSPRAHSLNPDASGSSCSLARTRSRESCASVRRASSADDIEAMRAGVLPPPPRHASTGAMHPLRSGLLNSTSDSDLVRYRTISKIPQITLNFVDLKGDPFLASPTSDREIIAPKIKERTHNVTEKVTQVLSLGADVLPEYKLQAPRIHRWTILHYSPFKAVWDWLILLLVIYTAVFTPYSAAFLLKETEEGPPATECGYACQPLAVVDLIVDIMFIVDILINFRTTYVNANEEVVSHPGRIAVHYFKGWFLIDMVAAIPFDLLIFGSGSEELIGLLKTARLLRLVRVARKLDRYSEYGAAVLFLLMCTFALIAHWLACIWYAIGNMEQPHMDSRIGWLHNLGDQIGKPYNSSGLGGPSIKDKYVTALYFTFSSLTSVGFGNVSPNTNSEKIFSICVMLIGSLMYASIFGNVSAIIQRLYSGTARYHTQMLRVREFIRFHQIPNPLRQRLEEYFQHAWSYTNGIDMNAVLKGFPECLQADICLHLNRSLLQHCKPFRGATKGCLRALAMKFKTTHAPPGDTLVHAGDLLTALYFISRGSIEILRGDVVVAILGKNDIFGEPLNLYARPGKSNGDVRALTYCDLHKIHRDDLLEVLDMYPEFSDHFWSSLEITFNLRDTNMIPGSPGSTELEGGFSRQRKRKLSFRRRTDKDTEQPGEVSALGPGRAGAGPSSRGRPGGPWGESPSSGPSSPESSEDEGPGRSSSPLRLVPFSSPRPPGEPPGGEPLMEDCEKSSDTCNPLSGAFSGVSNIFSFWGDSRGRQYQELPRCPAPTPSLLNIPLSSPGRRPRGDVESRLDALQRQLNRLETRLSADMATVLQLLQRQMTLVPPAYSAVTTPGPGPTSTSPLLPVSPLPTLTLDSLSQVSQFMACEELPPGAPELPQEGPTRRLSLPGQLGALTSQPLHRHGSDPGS
# In short: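 First, 1000 cells per well are seeded and cultured overnight at 37 C. Next, FluxOR II dye is loaded for 1 h at room temperature, protected from light. After 10 more minutes, stimulus is added and fluorescence is read.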
# [15] = Human pregnane X receptor (PXR) small molecule agonists, qHTS cell viability counter screen (AID 1346977); note: nearly all actives have a fitted effect of over 50% in size; note: potency is the fitted concentration of half-maximal effect
# In short: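 HepG2 cells stably carrying the PXR-Luc reporter are cultured with 5% charcoal-stripped FBS and treated with compounds for 24hr. CellTiter-Fluor is added at 23hr and fluorescence is read after 1hr.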
# [16] = Caspase-3/7 induction in HepG2 cells by small molecules, qHTS cell viability counter screen (AID 1346981); note: nearly all actives have a fitted effect of over 30% in size; note: potency is the fitted concentration of half-maximal effect
# In short: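 Wild-type HepG2 cells (2,000/well) were allowed to settle for 5 hr at 37 C, 5% CO2, then dosed with compounds in DMSO by pin transfer. After 16 hr at 37 C, CellTiter-Fluor was added and fluorescence read 1 hr later.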
# [17] = target: Cytochrome P450 2C19 (Homo sapiens) (UniProt P33261); test: Cytochrome P450 Family 2 Subfamily C Member 19 (CYP2C19) small molecule antagonists: luciferase reporter qHTS assay (AID 1671197); note: nearly all actives have a fitted effect of over 65% in size; note: potency is the fitted concentration of half-maximal effect
# Cytochrome P450 2C19 (Homo sapiens), sequence (P33261 whole entry, looked up): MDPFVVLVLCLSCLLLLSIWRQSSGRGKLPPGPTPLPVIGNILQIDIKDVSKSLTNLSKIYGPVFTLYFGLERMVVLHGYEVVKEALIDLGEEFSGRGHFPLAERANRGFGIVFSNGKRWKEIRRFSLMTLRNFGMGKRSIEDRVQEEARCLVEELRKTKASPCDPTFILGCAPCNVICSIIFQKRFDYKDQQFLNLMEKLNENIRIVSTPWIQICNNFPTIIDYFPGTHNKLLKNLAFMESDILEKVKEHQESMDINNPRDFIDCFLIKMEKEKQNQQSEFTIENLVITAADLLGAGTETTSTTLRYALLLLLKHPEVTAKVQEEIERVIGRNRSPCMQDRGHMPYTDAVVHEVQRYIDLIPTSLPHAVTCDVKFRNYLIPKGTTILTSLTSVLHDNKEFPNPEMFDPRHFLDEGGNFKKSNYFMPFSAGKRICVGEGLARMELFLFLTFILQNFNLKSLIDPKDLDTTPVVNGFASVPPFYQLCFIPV
# In short: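 Inhibition of CYP2C19 was scored from loss of luminescence in a P450-Glo proluciferin substrate assay, NADPH-started and run 1 h at 37C, with ketoconazole as positive control.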
# [18] = target: Nuclear receptor subfamily 1 group I member 2 (Rattus norvegicus) (UniProt Q9R1A7); test: Rat pregnane X receptor (rPXR) activation by small molecules, qHTS assay (AID 1346983); settings: rPXR luciferase reporter cells, One-Glo luminescence, 24 h; max activation: hits give high values; note: nearly all actives have a fitted effect of over 20% in size
# Nuclear receptor subfamily 1 group I member 2 (Rattus norvegicus), sequence (Q9R1A7 whole entry, looked up): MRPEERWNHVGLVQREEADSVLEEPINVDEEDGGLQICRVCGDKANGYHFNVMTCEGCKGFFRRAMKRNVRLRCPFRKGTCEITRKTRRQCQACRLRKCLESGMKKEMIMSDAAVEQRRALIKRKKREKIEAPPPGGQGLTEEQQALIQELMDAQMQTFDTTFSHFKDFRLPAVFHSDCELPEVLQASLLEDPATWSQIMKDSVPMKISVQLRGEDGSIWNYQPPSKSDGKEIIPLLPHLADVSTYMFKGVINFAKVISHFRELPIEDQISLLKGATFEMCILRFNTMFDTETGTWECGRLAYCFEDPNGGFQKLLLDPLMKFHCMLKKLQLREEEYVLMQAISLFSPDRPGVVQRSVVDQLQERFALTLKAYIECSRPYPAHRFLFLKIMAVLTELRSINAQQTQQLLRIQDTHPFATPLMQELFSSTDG
# In short: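 Luminescent readout (One-Glo luciferase, 30 min room temperature) followed 24 hr compound treatment at 37 C of rPXR cells plated 2,000 per well and preincubated 5hr; qHTS format with compounds delivered in DMSO.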
# [19] = target: Nuclear receptor subfamily 1 group I member 2 (Homo sapiens) (UniProt O75469); test: CYP3A4 induction through human pregnane X receptor (PXR) by small molecules, qHTS assay (AID 1346984); note: nearly all actives have a fitted effect of over 40% in size
# In short: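 DPX-2 cells (HepG2 co-transfected with PXR and CYP3A4 promoter-luciferase) treated with compounds 24 h at 37C; luciferin-IPA CYP3A4 substrate 3uM final added for 3 h, then One-Glo; luminescence read. qHTS format.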
SMILES,Potency [1],Potency [2],Potency [3],outcome [4],Potency [5],Potency [6],Potency [7],Potency [8],Potency [9],Potency [10],Potency [11],Potency [12],Potency [13],Potency [14],Potency [15],Potency [16],Potency [17],max activation [18] [%],Potency [19]
c1ccc2cc3c4ccccc4c4ccccc4c3cc2c1,inactive,inactive,inactive,inactive,inactive,inactive,6.89 µM (active),27.4 µM (active),inactive,4.88 µM (active),inactive,inactive,0.225 µM (active),inactive,,,,,
Cc1cccc2c1ccc1ccccc12,inactive,inactive,inactive,inactive,inactive,,inactive,inactive,inactive,inactive,inactive,,6.33 µM (active),inactive,inactive,inactive,79.6 µM (active),,
[Cl][Sc]([Cl])[Cl],inactive,inactive,inactive,inactive,,,inactive,inactive,inactive,inactive,inactive,inactive,inactive,inactive,inactive,inactive,inactive,,
Oc1cccc2c(O)cccc12,inactive,inactive,inactive,inactive,inactive,inactive,inactive,,inactive,54.5 µM (active),39.9 µM (active),,22.4 µM (active),inactive,,inactive,17.8 µM (active),,
CCc1cccc(C)c1N(C(=O)CS(=O)(=O)O)C(C)COC (stereo not drawn),inactive,inactive,inactive,inactive,inactive,inactive,inactive,,inactive,inactive,inactive,,inactive,inactive,inactive,inactive,,,
O=C1OC(O)C(C(Cl)Cl)=C1Cl (stereo not drawn),inactive,inactive,inactive,inactive,inactive,inactive,inactive,,inactive,22.4 µM (active),inactive,inactive,inactive,,,50 µM (active),inactive,,
Clc1nc(C(Cl)(Cl)Cl)c(Cl)c(Cl)c1Cl,inactive,inactive,inactive,inactive,inactive,inactive,,30.6 µM (active),30.6 µM (active),inactive,31.7 µM (active),35.6 µM (active),2.52 µM (active),49 µM (active),,,31.7 µM (active),,
CCOC(=O)OC(=O)OCC,inactive,inactive,inactive,inactive,inactive,inactive,inactive,,inactive,inactive,inactive,inactive,inactive,inactive,inactive,inactive,inactive,,
COc1cc(OC)nc(NC(=O)NS(=O)(=O)Nc2ccccc2C(=O)N(C)C)n1,inactive,inactive,inactive,inactive,inactive,inactive,inactive,,inactive,43.3 µM (active),,31.7 µM (active),63.3 µM (active),inactive,inactive,inactive,39.9 µM (active),,
COc1cccc(-c2ccc(/C=C\CN3CCCCCC3)cc2Cl)c1,inactive,inactive,inactive,inactive,inactive,inactive,,,,,2.51 µM (active),35.4 µM (active),56.1 µM (active),1.22 µM (active),48.3 µM (active),,44.6 µM (active),,
CC(C)C(=O)C(C)C,inactive,inactive,inactive,inactive,,,inactive,inactive,inactive,inactive,,inactive,inactive,inactive,inactive,inactive,inactive,,
CC1=C(/C=C/C(C)=C/C=C/C(C)=C\C(=O)O)C(C)(C)CCC1,inactive,inactive,inactive,inactive,inactive,inactive,inactive,,,34.5 µM (active),,40 µM (active),40 µM (active),,inactive,inactive,40 µM (active),,
C=C1CC[C@H]2O[C@]2(C)CC[C@@H]2[C@@H]1CC2(C)C,inactive,inactive,inactive,inactive,,,inactive,inactive,inactive,inactive,inactive,,inactive,inactive,inactive,inactive,inactive,,
CC(c1cc(C(C)(C)C)cc(C(C)(C)C)c1O)c1cc(C(C)(C)C)cc(C(C)(C)C)c1O,inactive,inactive,inactive,inactive,inactive,inactive,inactive,,inactive,inactive,inactive,,inactive,inactive,inactive,inactive,31.7 µM (active),,
CC(C)(C)C1=CC(=O)C(C(C)(C)C)=CC1=O,inactive,inactive,inactive,inactive,inactive,inactive,inactive,,inactive,18.8 µM (active),,15.5 µM (active),17.4 µM (active),,inactive,inactive,6.92 µM (active),,
CC(C)(c1ccc(Oc2ccc(N)cc2)cc1)c1ccc(Oc2ccc(N)cc2)cc1,inactive,inactive,inactive,inactive,inactive,inactive,inactive,48.6 µM (active),inactive,61.1 µM (active),inactive,,inactive,inactive,,,7.96 µM (active),,
COc1c(Br)cc(Br)c(C)c1Br,inactive,inactive,inactive,inactive,inactive,inactive,inactive,,inactive,inactive,inactive,,3.56 µM (active),,inactive,inactive,89.4 µM (active),,
Nc1ccc2c(S(=O)(=O)O)cccc2c1S(=O)(=O)O,inactive,inactive,inactive,inactive,inactive,inactive,inactive,,inactive,inactive,inactive,,inactive,,inactive,inactive,inactive,,
C=CC(C)(C)O,inactive,inactive,inactive,inactive,,,inactive,inactive,inactive,inactive,inactive,inactive,inactive,inactive,inactive,inactive,inactive,,
CC(Cc1ccc(O)c(O)c1)C(C)Cc1ccc(O)c(O)c1 (stereo not drawn),inactive,inactive,inactive,inactive,,,inactive,54.5 µM (active),inactive,21.7 µM (active),inactive,12.6 µM (active),inactive,,inactive,,35.6 µM (active),,
O=C(Cl)c1ccc(Cl)cc1Cl,inactive,inactive,inactive,inactive,inactive,,inactive,,,inactive,inactive,,63.3 µM (active),inactive,inactive,inactive,,,
c1ccc(-c2ccc(C(c3ccccc3)n3ccnc3)cc2)cc1 (stereo not drawn),16.8 µM (active),inactive,inactive,inactive,,,inactive,18.8 µM (active),inactive,23.7 µM (active),1.55 µM (active),,5.49 µM (active),7.56 µM (active),,,0.617 µM (active),,
O=[N+]([O-])c1ccc(O)c2ncccc12,inactive,inactive,,inactive,,,inactive,8.41 µM (active),5.96 µM (active),29.8 µM (active),inactive,38.9 µM (active),inactive,inactive,,,inactive,-6.55,inactive
Oc1ccc(Cl)cc1C1CCCC1,inactive,inactive,,inactive,inactive,inactive,,,inactive,68.6 µM (active),inactive,28.3 µM (active),22.4 µM (active),inactive,inactive,inactive,8.94 µM (active),,
Nc1cccnc1N,inactive,inactive,inactive,inactive,,,inactive,,inactive,,,,,inactive,inactive,,,,
C=CC(=O)OCC(Br)CBr (stereo not drawn),inactive,inactive,inactive,inactive,,,inactive,,inactive,inactive,inactive,inactive,inactive,,inactive,inactive,inactive,,
SC1CCCCC1,inactive,inactive,,inactive,inactive,inactive,inactive,inactive,inactive,inactive,inactive,inactive,inactive,,inactive,inactive,inactive,,
CN[C@H]1CC[C@@H](c2ccc(Cl)c(Cl)c2)c2ccc(S(N)(=O)=O)cc21,48.6 µM (active),inactive,,inactive,inactive,inactive,,,,inactive,1.42 µM (active),39.9 µM (active),inactive,9.77 µM (active),61.1 µM (active),61.1 µM (active),50.2 µM (active),,
CCCCCc1ccc(O)cc1,inactive,inactive,,inactive,,,,,inactive,,,63.3 µM (active),63.3 µM (active),inactive,inactive,inactive,22.4 µM (active),,
C=C(C)CCO,inactive,inactive,,inactive,inactive,inactive,inactive,inactive,inactive,inactive,inactive,,inactive,,inactive,inactive,inactive,,

# From PubChem BioAssay (Tox21)
